Assay outcomes as filed in PubChem.
Nrf2 block – Nrf2 qHTS screen for inhibitors | A549 ARE-Fluc reporter, luciferase luminescence, 18-24 h | Potency, µM (titrated, usually from 46 µM), inactives show at the top dose activity change, negative = inhibition, most hits filed as inhibitors | 360,000 compounds, 2.1% hits | AID 504444, 2011; further: potency means the concentration at half of the fitted maximal effect; nearly all actives have a fitted effect of over 60% in size
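Nrf2 function is reported as luminescence of an ARE-controlled luciferase in A549 cells. Compounds were tested at several concentrations, and a CellTiter-Fluor read on the same wells flagged cytotoxicity.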
PI4K2A block – qHTS for small molecular inhibitors of PI4K2A; 420,000 compounds, 0.13% hits; purified PI4K2A, ADP-Glo luminescence, 1 h; stronger effect = lower value; Phosphatidylinositol 4-kinase type 2-alpha (Homo sapiens), Q9BTU6; AID 1346378, 2018; activity change, negative = inhibition, % at 76.9 µM; in the data active means activity change below about -50%; inconclusive means mostly about -30% to -49%;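 further: -100% = wells without enzyme as full effect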
Target sequence (Q9BTU6 whole entry, looked up): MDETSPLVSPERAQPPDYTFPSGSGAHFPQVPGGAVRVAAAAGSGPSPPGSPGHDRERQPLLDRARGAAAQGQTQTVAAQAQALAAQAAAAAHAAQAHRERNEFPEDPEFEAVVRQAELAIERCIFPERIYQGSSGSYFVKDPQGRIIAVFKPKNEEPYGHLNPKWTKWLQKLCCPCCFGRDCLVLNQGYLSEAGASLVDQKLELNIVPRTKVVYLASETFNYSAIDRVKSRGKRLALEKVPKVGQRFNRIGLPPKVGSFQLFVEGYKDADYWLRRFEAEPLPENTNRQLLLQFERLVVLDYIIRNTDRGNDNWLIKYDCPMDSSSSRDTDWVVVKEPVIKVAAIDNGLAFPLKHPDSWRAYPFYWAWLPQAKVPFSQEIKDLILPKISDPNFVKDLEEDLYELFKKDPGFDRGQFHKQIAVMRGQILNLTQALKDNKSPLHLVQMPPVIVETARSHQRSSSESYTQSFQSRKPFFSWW
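In this quantitative HTS, ADP production by PI4K2A was quantified luminescently after 1 h at ambient temperature; 100 microM adenosine served as plate-quality control.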
KB-V1 MDR tox – qHTS assay for MDR1-selective chemotherapeutics: Primary screen using the drug-selected MDR subline cells KB-V1; KB-V1 MDR cells viability, CellTiter-Glo, 72 h; Potency, µM (top dose mostly 46.1 µM), most hits filed as cytotoxic; 400,000 compounds, 3.4% hits; AID 1347076, 2019; further: potency means the concentration at half of the fitted maximal effect; nearly all actives have a fitted effect of over 60% in size
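KB-V1 cells (P-gp-expressing MDR subline of KB-3-1) in phenol-red-free DMEM with 10% FBS were exposed to library compounds over a concentration series for 72 h at 37 degrees C. Viability read by CellTiter-Glo luminescence; concentration-effect curves fitted after normalization.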
Giardia killer – Small Molecules that selectively kill Giardia lamblia: qHTS | Giardia lamblia trophozoite viability | AID 540267, 2011 | activity change, % at 7.66 µM, hits read low | 340,000 compounds, 0.15% hits; in the data active means activity change below about -80%; inconclusive means between about -30% and that limit;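 further: parasites exposed to compound for two days anaerobically before the ATP read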
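Compounds were tested on trophozoites seeded at 100 cells/well and held 48 hrs at 37 deg C anaerobically. An ATP-based luminescent kit measured the remaining live cells.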
KB-3-1 tox – qHTS assay for MDR1-selective chemotherapeutics: Primary screen using the parental adenocarcinoma cell KB-3-1 | KB-3-1 viability, CellTiter-Glo ATP luminescence, 72 h | Potency, µM (top dose mostly 46.1 µM), usual class: cytotoxic | 400,000 compounds, 1.4% hits; further: potency means the concentration at half of the fitted maximal effect; nearly all actives have a fitted effect of over 60% in size
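Parental KB-3-1 viability, qHTS format: 72 h compound exposure, 37 °C; CellTiter-Glo; media-only wells and DMSO plates as controls; concentration-effect fits on corrected data.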
A549 tox – Nrf2 qHTS screen for inhibitors: counterscreen for cytotoxicity | A549 ARE-Fluc cells, CellTiter-Fluor viability, 18-24 h | Potency, µM (series often up to 46 µM), inactives show top-dose activity change, negative = cytotoxicity, usual class: inhibitors | 390,000 compounds, 0.16% hits | AID 504648, 2011; further: potency means the concentration at half of the fitted maximal effect
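A549 ARE-Fluc cells in 5% FBS OPTI-MEM, 5000 cells/well, rested 2 h then exposed to compounds in concentration-response for 18-24 h at 37 °C. Viability by CellTiter-Fluor fluorescence (Ex 405/Em 525) after 30 min; luciferase luminescence (BugLite, 15 min, RT) read afterwards.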
Active calls of the source: *; i = inactive; ? = inconclusive; / = no result shown. A selection: hits, their analogues and other compounds. The true share with any hit is near 5.7%. Unless noted, the call rests on the fitted dose curve; in most records, active means well fitted curve in the direction sought with a large enough effect; inconclusive means small, poorly fitted or top-dose-only effect, or another doubt; inactive means no such curve, though single readings can be large; an effect the other way counts as inactive or inconclusive. Unless noted, on the % scale 0 is the no-effect control and ±100 the full control effect.

SMILES | Nrf2 block | PI4K2A block | KB-V1 MDR tox | Giardia killer | KB-3-1 tox | A549 tox
COC(=O)C1(Cc2ccc3c(c2)CCC3)Cc2ccc3c(c2C1=O)CCC3 (stereo not given) | -28.0% | 10.5 | 4.61µM* | -9.5 | 5.8µM* | -0.4%
CCC(Oc1ccc(F)cc1)C(=O)Nc1nc(-c2ccc(F)cc2)ns1 (stereo not given) | 16.4µM* | 3.3 | / | / | / | ?
CCn1c(SCCOc2ccc(OC)cc2)nnc1C(CO)NC(=O)c1ccc(OC)cc1 (stereo not given) | -12.3% | -2.5 | i | 8.5 | i | -15.5%
CCOC(=O)CC[C@@]1(C(=O)OCC)C[C@@H](CC(=O)NCc2ccc(OC)c(OC)c2)C(=O)N2CCCC=C21 | / | 1.7 | / | / | / | /
CCn1c(SCC(=O)Nc2cccc(OC)c2)nnc1-c1ccc(Cl)cc1 | 25.9µM* | 5.9 | 11.6µM* | 19.1 | ? | -12.0%
O=C1CCCC2=C1C1(CCC1)N=C(Nc1nc3ccccc3o1)N2 | -4.9% | / | / | / | / | 12.6%
CCc1cccc(C)c1NC(=O)CN(C)Cc1ccccc1F | 20.4% | -0.6 | 20.6µM* | 23.3 | ? | 2.4%
C#CCN1CC(N(C)CCOC(=O)c2ccc(F)cc2)CS1(=O)=O (stereo not given) | / | -3.5 | / | / | / | /
O=S(=O)(NCCN1CCN(S(=O)(=O)c2ccccc2F)CC1)c1ccccc1F | -4.0% | 10.0 | i | -23.3 | i | 0.5%
Cc1c(CN(C)C)c2c(n1C)C(=O)c1ccc(Br)cc1-2 | ? | 0.7 | i | -8.1 | i | -18.0%
CC1CCN(CCOc2ccc(OCc3ccccc3)cc2)CC1 | 4.4% | -3.6 | 14.6µM* | -1.5 | i | -6.6%
O=C(O)c1ccc2c(ccc3nn(-c4ccc(/C=C/c5ccc(-n6nc7ccc8cc(C(=O)O)ccc8c7n6)cc5[S+](=O)([O-])[O-])c([S+](=O)([O-])[O-])c4)nc32)c1 | 0.0% | / | i | 3.3 | i | ?
CC(=O)NC(CC(=O)Nc1nc(-c2ccc(N(C)S(C)(=O)=O)cc2)cs1)c1ccccc1 (stereo not given) | 20.6µM* | -10.1 | i | -9.4 | i | -23.6%
CCCCC/C(=N\NC(=O)CCC(=O)NCc1ccccc1)c1ccccc1 | 9.2% | 1.8 | ? | 6.5 | ? | -2.2%
COc1cccc(-c2nc(SCC(=O)NC3CCCC3)c(-c3ccc(C)cc3)[nH]2)c1 | ? | -0.3 | i | / | i | ?
O=C(NCC1CCCO1)c1cc(-c2ccccc2)on1 (stereo not given) | 29.1% | 1.0 | 20.6µM* | 10.7 | i | 2.9%
O=S(=O)(c1ccc2c(c1)OCCO2)N1CCN(S(=O)(=O)c2cc(F)c(F)cc2F)CC1 | -18.0% | / | / | / | / | -2.0%
Cc1cccc(CN2Cc3cccc4c3[C@H](C=CC4)CC2=O)c1 | / | / | i | / | i | /
O=C(CCCn1c(=O)c2cccn2c2ccccc21)Nc1cccc(Cl)c1 | ? | 2.2 | / | / | / | -12.5%
CC(C)Cn1nc(NC(=O)C(C)(C)C)c2cc3ccccc3nc21 | 3.8% | -3.3 | i | 2.9 | i | 5.2%
CC(C)c1ccc(CN(C(=O)C2COc3ccccc3O2)C2CCS(=O)(=O)C2)cc1 (stereo not given) | -4.1% | 3.2 | ? | 90.4 | i | -1.6%
COc1ccc(OC)c2c(/C=C/c3ccc(N(C)C)cc3)ccnc12 | / | / | i | / | i | /
CC1(C(=O)NCc2ccc(F)c(F)c2)Cc2c(-c3cccc(C(N)=O)c3)ccnc2O1 (stereo not given) | / | -5.5 | i | / | ? | /
O=C(Cn1nnc(-c2ccncc2)n1)Nc1ccc(Cl)cc1 | / | -0.7 | / | / | / | /
Cc1ccc(/C=C/c2onc(C)c2S(=O)(=O)N2CCC(C(=O)Nc3cccc(C#N)c3)CC2)cc1 | / | -3.2 | i | / | i | -0.8%
SMILES | Nrf2 block | PI4K2A block | KB-V1 MDR tox | Giardia killer | KB-3-1 tox | A549 tox
CC(=O)c1cccc(NC(=O)c2noc3c2CCCC3)c1 | ? | -2.5 | ? | / | i | -0.2%
Cc1ccc(NS(=O)(=O)c2ccc3[nH]c(=O)[nH]c3c2)cc1C | -19.6% | / | / | / | / | -1.1%
CCSc1ncc(Cl)c(C(=O)Nc2ccc(S(=O)(=O)N(C)c3ccccc3)cc2)n1 | ? | -0.5 | i | / | i | 1.0%
CCC1CN(C(=O)N2CCC(C(=O)NCc3cccc(C)c3)CC2)c2ccccc2O1 (stereo not given) | -6.2% | -15.7 | / | / | / | -3.8%
CCOC(=O)C1=C(C)NC(=O)NC1c1ccc(OC)c(Cl)c1 (stereo not given) | / | -0.8 | 20.6µM* | -9.0 | i | 5.4%
C=CCOc1c(CNc2ccc(S(N)(=O)=O)cc2)cccc1OC | -23.7% | -11.5 | i | 1.4 | i | -2.0%
Cc1ccc(Cn2c(C(CO)Nc3nc(-c4ccc(F)cc4)cs3)nc3ccccc32)cc1 (stereo not given) | ? | -1.8 | i | 10.1 | 16.4µM* | -14.9%
CC(=O)Nc1cc(OC(C)=O)c2nonc2c1OC(C)=O | 14.6µM* | -53.2* | i | 15.8 | ? | ?
CN(C)c1ccc(/C=C(/C(=O)c2ccc(Cl)cc2Cl)n2cncn2)cc1 | -0.8% | 5.4 | 5.17µM* | 1.4 | 23.1µM* | -9.2%
Cc1nc2c(C(=O)N3CCCC3)cnn2c(C)c1Cc1c(F)cccc1Cl | 6.5% | -0.9 | 23.1µM* | 1.0 | i | -10.4%
COc1ccc(C)cc1NC(=O)c1ccccc1NS(=O)(=O)c1ccc(Cl)s1 | ? | -0.7 | 3.26µM* | -12.6 | 5.17µM* | -21.8%
CN(c1nccc(=O)[nH]1)C1CCN(c2nc3ccccc3n2Cc2ccc(F)cc2)CC1 | / | 1.2 | / | / | / | /
COC(=O)c1cccc(NC(=O)CSc2nc3cccnc3n2C)c1 | ? | 2.8 | 18.4µM* | 10.0 | i | -25.2%
CCOC(=O)c1c(NC(=O)C(=O)N/N=C/c2ccc(O)c(OC)c2)sc2c1CCCCC2 | ? | 3.6 | ? | 1.3 | i | -15.1%
COc1cccc(C2c3c(ncn(-c4ccncc4)c3=N)Oc3ccc4ccccc4c32)c1 (stereo not given) | 15.6% | / | / | / | / | -8.0%
CCN(CC)C(=O)c1ccc2c(c1)N(Cc1ccc(C(F)(F)F)cc1)C(=O)c1ccccc1S2 | 11.6µM* | -4.6 | i | / | i | -1.6%
Cc1cc(Cl)ccc1NC(=S)NCc1ccco1 | -11.6% | -0.3 | 20.6µM* | 13.9 | i | 1.8%
COc1cccc(OCCN2CCN(c3ncnc4c3cnn4-c3ccccc3)CC2)c1 | ? | 1.2 | 5.17µM* | -5.8 | i | -14.3%
